# According to PubChem BioAssay:
# The source made the active and inactive calls.
# Columns and labels:
# [1] = tested on: PRMT1 (protein arginine N-methyltransferase 1); assay: small molecules binding arginine methyltransferase PRMT1 – biochemical, small-molecule microarray, 635 nm fluorescence, primary screen (AID 1088); details: higher = more signal;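 further: binding of Prmt1 protein to compounds spotted on small-molecule microarray slides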
# [2] = growth effects on S. cerevisiae YJM789 – YJM789 clinical isolate, OD600, 24 h, basal, primary screen (AID 1089); details: higher = more signal, called active from +8 up or from −8 down;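 further: growth of clinical yeast isolate S. cerevisiae YJM 789 seeded 1000 cells per well; test concentration not given here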
# [3] = S. pombe growth modifiers, basal conditions – strain 972, OD600, 24 h, no modulator, primary screen (AID 1090);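 further: basal condition with compound alone and no growth modifier present; test concentration not given here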; details: S. pombe 972 growth, higher = more signal, called active from +8 up or from −8 down
# [4] = budding yeast growth modifiers under rapamycin – strain BY4716, OD600, 96 h, primary screen (AID 1091); further: test concentration not given here; details: S. cerevisiae BY4716 + rapamycin, higher = more signal, called active from +8 up or from −8 down
# [5] = target: Torsin-1A-interacting protein 2 (Homo sapiens) (UniProt Q8NFQ8); assay: small molecules binding lysate-expressed LULL1 – cell lysate, human LULL1 lysate, 635/667 nm fluorescence, primary screen (AID 1092); details: small-molecule microarray, hLULL1 lysate binding, 635 nm fluorescence; higher = more signal;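 further: probe is lysate of COS7 cells overexpressing human LULL1; score merges per-feature 667 nm fluorescence with signal-to-noise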
# [6] = optical density change of DRC41 E. coli – strain DRC41, OD650, 24 h, E. coli filamentation project, primary screen (AID 1093);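 further: MC1000 strain lacking acrAB efflux and sulA so SOS filamentation is blocked; test concentration not given here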; details: E. coli DRC41 growth, higher = more signal, called active from +8 up or from −8 down
# [7] = probe aLefty2 binding to arrayed compounds – biochemical, biotinylated probe, 635/667 nm fluorescence, primary screen (AID 1094); details: small-molecule microarray, higher = more signal;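 further: score merges spot fluorescence near 667 nm with spot signal-to-noise ratio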
# [8] = tested on: Noggin (protein binding on small-molecule microarray); assay: small molecules binding Noggin protein – biochemical, 635/667 nm fluorescence, primary screen (AID 1095); details: 635 nm fluorescence, higher = more signal;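 further: score merges 667 nm feature fluorescence with signal to noise over triplicate slides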
# [9] = target: Neurogenic locus notch homolog protein 3 (Homo sapiens) (UniProt Q9UM47); assay: small molecules binding NOTCH3 protein – biochemical, 635/667 nm fluorescence, primary screen (AID 1096); details: small-molecule microarray, 635 nm fluorescence, higher = more signal
# [10] = probe aEGFR binding to arrayed compounds – biochemical, biotinylated probe, 635/667 nm fluorescence, primary screen (AID 1097); details: small-molecule microarray, higher = more signal;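 further: probe is a biotinylated anti-EGFR antibody binding compounds printed on slides; score combines fluorescence near 667 nm and signal to noise of each spot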
# [11] = tested on: Plasmodium falciparum Sir2 (PF13_0152, Sir2A); assay: Plasmodium falciparum Sir2A binding compounds – biochemical, small-molecule microarray, 635 nm fluorescence, primary screen (AID 1098); details: fluorescence 635 nm, higher = more signal;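 further: score merges spot fluorescence intensity with its signal-to-noise ratio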
# [12] = probe aDKK1 binding to arrayed compounds – biochemical, biotinylated probe, 635/667 nm fluorescence, primary screen (AID 1099); details: small-molecule microarray, higher = more signal;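 further: score merges 667nm spot fluorescence with signal to noise across triplicate slides; reference of the scale not given here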
# [13] = probe aCHRDL2 binding to arrayed compounds – biochemical, biotinylated probe, 635/667 nm fluorescence, primary screen (AID 1100); details: small-molecule microarray, higher = more signal
# [14] = change in splice reporter luminescence, either direction, cell-based, HEK293, spliceosome inhibition project, primary screen (AID 1101); details: HEK293 splicing luciferase reporter, 24 h, higher = more signal, called active from +8 up or from −8 down;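 further: HEK293 cells carrying a splicing-competent luciferase reporter gene; test concentration not given here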
# [15] = target: Fibroblast growth factor 10 (Homo sapiens) (UniProt O15520); assay: compounds binding fibroblast growth factor 10 – biochemical, small-molecule microarray, 635 nm fluorescence, primary screen (AID 1102); details: FGF10 binding, fluorescence 635 nm, higher = more signal
# [16] = tested on: glycogen synthase kinase-3 (GSK3A per assay name; protocol says GSK3B); assay: compounds binding glycogen synthase kinase-3 – biochemical, small-molecule microarray, 635 nm fluorescence, GSK3A, primary screen (AID 1103); details: fluorescence 635 nm, higher = more signal; further: the record names both GSK3A and GSK3B
# [17] = target: Epidermal growth factor receptor (Homo sapiens) (UniProt P00533); assay: compounds binding epidermal growth factor receptor – biochemical, small-molecule microarray, 635 nm fluorescence, primary screen (AID 1104); details: EGFR binding, higher = more signal;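 further: score merges 667 nm emission intensity with spot signal to noise over triplicate slides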
# [18] = target: Follistatin-related protein 3 (Homo sapiens) (UniProt O95633); assay: compounds binding follistatin-related protein 3 – biochemical, small-molecule microarray, 635 nm fluorescence, primary screen (AID 1105); details: FSTL3 binding, higher = more signal;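 further: score merges emission near 667 nm and signal to noise per printed spot across three slides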
# [19] = target: Dickkopf-related protein 1 (Homo sapiens) (UniProt O94907); assay: small molecules binding DKK1 protein – biochemical, small-molecule microarray, 635 nm fluorescence scan, primary screen (AID 1106); details: higher = more signal;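 further: score merges emission near 667 nm with signal to noise over three replicate slides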
# [20] = tested on: Inhibin beta A chain (activin A); assay: small molecules binding activin A – biochemical, small-molecule microarray, 635 nm fluorescence scan, primary screen (AID 1107); details: INHBA, higher = more signal;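 further: mouse activin A protein probed at 4.33 µg/mL on printed slides; score merges bound-protein fluorescence near 667 nm with spot signal-to-noise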
# Chain of Follistatin-related protein 3 (Homo sapiens) (O95633 whole entry, looked up): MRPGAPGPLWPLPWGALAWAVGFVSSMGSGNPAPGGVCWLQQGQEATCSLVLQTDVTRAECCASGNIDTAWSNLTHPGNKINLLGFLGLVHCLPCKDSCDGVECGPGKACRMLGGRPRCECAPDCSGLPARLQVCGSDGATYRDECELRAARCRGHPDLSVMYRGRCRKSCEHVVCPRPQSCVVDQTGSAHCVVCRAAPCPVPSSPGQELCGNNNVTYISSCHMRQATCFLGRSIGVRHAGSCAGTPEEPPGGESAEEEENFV
# Chain of Torsin-1A-interacting protein 2 (Homo sapiens) (Q8NFQ8 whole entry, looked up): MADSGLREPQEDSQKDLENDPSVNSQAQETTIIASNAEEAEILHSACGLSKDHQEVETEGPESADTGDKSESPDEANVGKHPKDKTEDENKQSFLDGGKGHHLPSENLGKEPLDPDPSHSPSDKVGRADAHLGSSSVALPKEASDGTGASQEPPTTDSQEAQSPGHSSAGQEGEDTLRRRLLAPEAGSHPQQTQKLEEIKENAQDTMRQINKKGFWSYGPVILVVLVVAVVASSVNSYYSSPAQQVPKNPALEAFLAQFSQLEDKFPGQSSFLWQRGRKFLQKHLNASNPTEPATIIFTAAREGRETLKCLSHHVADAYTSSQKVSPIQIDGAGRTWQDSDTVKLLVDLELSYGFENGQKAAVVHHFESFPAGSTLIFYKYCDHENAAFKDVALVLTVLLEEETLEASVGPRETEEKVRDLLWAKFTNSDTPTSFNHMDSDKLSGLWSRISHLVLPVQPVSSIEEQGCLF
# Chain of Neurogenic locus notch homolog protein 3 (Homo sapiens) (Q9UM47 whole entry, looked up): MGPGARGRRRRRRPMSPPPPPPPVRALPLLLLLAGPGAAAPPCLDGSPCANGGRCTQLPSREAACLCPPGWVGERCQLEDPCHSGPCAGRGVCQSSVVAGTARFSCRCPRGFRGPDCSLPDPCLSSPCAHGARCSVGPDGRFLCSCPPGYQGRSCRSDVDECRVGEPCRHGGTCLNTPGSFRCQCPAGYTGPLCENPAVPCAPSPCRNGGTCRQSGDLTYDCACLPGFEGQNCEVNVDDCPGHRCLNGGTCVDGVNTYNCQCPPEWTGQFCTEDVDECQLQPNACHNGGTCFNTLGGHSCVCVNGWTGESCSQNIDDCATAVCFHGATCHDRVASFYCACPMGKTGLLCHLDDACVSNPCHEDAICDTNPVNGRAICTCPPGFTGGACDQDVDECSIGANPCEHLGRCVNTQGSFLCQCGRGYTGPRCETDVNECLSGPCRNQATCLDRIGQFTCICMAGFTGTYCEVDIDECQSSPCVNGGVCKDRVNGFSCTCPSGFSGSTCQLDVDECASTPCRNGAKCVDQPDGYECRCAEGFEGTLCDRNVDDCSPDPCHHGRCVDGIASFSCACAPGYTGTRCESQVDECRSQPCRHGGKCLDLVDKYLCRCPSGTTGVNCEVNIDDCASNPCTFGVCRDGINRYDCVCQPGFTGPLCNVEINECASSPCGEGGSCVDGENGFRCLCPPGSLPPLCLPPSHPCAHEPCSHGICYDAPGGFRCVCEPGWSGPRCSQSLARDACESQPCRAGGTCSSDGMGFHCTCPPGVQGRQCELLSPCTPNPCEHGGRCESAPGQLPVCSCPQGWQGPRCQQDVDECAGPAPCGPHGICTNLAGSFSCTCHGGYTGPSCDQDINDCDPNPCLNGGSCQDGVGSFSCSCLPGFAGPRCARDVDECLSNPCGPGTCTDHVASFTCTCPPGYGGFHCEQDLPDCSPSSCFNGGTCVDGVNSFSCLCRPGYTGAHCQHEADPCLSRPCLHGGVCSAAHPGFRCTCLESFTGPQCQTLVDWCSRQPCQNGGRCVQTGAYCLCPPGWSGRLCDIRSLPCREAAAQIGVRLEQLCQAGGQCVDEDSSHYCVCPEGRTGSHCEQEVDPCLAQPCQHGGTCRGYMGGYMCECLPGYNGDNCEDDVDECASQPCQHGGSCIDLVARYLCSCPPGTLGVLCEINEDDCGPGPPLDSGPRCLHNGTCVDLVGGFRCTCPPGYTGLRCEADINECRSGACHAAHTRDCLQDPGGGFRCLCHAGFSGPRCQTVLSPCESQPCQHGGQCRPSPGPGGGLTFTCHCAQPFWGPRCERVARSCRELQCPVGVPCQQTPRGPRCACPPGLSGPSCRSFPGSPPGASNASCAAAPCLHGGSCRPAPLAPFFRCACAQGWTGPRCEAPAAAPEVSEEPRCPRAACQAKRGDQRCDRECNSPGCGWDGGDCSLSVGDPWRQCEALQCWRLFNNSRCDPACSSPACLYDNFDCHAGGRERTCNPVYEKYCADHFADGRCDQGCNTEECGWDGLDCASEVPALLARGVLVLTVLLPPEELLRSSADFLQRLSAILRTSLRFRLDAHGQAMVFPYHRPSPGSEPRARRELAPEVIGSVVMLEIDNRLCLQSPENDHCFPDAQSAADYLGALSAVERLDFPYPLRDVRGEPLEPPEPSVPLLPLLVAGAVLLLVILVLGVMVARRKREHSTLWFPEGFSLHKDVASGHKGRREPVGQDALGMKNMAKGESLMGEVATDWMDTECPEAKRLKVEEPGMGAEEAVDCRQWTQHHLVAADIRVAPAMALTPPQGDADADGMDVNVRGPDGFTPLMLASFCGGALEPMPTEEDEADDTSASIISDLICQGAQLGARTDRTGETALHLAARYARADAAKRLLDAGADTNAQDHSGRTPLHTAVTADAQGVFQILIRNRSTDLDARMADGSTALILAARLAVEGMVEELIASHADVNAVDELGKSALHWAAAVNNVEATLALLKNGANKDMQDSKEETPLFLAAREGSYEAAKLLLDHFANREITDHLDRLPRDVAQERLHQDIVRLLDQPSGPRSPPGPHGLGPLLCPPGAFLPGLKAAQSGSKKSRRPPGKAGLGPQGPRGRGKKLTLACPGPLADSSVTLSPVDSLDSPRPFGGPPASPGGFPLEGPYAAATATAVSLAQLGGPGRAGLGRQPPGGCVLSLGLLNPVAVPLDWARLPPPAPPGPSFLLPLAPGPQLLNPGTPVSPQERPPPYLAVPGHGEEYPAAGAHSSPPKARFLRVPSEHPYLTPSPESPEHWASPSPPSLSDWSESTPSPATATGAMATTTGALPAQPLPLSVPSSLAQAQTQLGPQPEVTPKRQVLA
# Chain of Epidermal growth factor receptor (Homo sapiens) (P00533 whole entry, looked up): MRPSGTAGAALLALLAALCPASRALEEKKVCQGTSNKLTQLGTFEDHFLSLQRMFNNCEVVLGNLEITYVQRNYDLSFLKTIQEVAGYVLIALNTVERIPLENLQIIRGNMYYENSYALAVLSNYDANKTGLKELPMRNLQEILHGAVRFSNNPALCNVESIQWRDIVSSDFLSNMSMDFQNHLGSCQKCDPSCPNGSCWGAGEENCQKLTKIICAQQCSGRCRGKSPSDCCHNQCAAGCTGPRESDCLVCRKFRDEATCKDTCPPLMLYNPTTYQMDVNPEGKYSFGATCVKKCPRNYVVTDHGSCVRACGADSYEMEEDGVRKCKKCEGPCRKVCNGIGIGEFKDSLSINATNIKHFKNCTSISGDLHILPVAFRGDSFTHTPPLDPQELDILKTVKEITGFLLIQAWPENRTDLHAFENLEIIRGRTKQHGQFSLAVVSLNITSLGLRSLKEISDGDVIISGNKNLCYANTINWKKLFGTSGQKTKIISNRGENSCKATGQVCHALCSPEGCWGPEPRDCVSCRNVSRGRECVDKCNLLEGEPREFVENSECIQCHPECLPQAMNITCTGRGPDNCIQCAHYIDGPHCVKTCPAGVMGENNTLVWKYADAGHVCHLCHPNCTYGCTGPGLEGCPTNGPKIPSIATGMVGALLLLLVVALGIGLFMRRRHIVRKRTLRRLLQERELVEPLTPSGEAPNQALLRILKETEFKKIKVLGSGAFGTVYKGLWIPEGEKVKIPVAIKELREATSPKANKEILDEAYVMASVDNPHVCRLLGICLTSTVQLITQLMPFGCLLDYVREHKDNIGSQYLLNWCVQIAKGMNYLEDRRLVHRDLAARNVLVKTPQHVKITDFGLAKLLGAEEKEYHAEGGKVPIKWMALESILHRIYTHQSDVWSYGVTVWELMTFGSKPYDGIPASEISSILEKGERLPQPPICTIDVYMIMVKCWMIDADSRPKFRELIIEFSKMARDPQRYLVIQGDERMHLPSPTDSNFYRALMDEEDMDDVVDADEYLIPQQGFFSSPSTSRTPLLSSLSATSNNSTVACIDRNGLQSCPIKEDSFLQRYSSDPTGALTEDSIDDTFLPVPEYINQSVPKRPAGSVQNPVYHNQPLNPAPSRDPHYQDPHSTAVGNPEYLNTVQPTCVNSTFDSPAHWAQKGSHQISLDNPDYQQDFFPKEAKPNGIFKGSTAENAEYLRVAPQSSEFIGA
# Chain of Fibroblast growth factor 10 (Homo sapiens) (O15520 whole entry, looked up): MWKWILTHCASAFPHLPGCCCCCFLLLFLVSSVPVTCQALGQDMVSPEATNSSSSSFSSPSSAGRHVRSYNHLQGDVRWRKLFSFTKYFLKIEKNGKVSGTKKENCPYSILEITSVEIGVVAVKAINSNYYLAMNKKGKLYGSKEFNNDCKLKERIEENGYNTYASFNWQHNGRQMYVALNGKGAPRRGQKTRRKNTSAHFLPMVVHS
# Chain of Dickkopf-related protein 1 (Homo sapiens) (O94907 whole entry, looked up): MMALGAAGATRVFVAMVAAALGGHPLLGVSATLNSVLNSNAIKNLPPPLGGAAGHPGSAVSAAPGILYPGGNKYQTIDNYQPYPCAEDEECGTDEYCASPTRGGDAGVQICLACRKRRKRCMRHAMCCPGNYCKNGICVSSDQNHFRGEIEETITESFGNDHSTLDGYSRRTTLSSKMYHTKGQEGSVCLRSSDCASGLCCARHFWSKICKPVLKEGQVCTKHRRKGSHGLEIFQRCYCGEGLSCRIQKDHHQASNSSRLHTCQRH
Structure (SMILES),composite z-score [1],z-score [2],z-score [3],z-score [4],composite z-score [5],z-score [6],composite z-score [7],composite z-score [8],composite z-score [9],composite z-score [10],composite z-score [11],composite z-score [12],composite z-score [13],z-score [14],composite z-score [15],composite z-score [16],composite z-score [17],composite z-score [18],composite z-score [19],composite z-score [20]
O=C1[C@H]2[C@H]3[C@H](O)[C@H](O)CC(=NOC[C@@H](O)COCc4ccco4)[C@H]3CC[C@H]2C(=O)N1C[C@@H]1CCCO1,0.629,-0.193 (inactive),0.236 (inactive),-0.318 (inactive),-0.884,0.0018 (inactive),-0.138,0.759,0.28,0.0872,0.717,-0.369,-1.4,0.273 (inactive),0.725,1.2,0.947,0.95,1.21,-0.0262
CC(C)CON=C1C[C@@H](O)[C@@H](O)[C@@H]2[C@@H]3C(=O)N(c4cccc(Oc5ccccc5)c4)C(=O)[C@@H]3CC[C@@H]12,1.4,-1.57 (inactive),0.174 (inactive),-0.827 (inactive),1.86,-0.961 (inactive),-0.131,1.02,0.046,-0.109,1.13,-0.277,-0.446,-1.24 (inactive),0.746,0.789,0.368,0.348,0.195,-0.163
CC(C)C[C@H](NC(=O)CCC1CC(OC(=O)NCc2cccc3ccccc23)CC2(CCCC(COC(=O)NCc3ccccc3)O2)O1)C(=O)NCC(c1ccccc1)c1ccccc1 (stereo not given in full),1.56,-0.852 (inactive),0.333 (inactive),-0.576 (inactive),1.97,0.94 (inactive),-0.166,1.64,1.09,-0.0333,0.683,-0.0553,-0.304,0.536 (inactive),1.26,0.91,0.667,1.12,0.861,-0.156
CCOC(=O)[C@H](Cc1ccccc1)NC(=O)CCC1CC(OC(=O)NCCc2ccc(F)cc2)CC2(CCCC(COC(=O)NCCc3ccccc3OC)O2)O1 (stereo not given in full),1.4,-0.053 (inactive),0.932 (inactive),0.785 (inactive),2.18,-0.715 (inactive),-0.157,0.955,1.13,0.0846,1.14,-0.275,-0.556,-0.0644 (inactive),1.06,1.28,0.42,0.857,0.782,-0.314
COc1ccc(O[C@H]2C=C[C@@H](c3ccccc3)O[C@@H]2CON=C(C)C)cc1,-0.818,0.278 (inactive),-2.91 (inactive),0.0212 (inactive),-0.222,0.511 (inactive),0.175,-0.0668,-0.943,0.0102,1.04,0.267,0.755,1.07 (inactive),-0.665,-1.12,-0.0601,-0.0815,-0.292,1.42
CC[C@@H](c1ccccc1)n1c(=O)n2n(c1=O)[C@H]1[C@H](O)[C@@H]3O[C@@H]3C(=O)[C@H]1CC2,0.342,-0.0637 (inactive),-2.45 (inactive),-0.0584 (inactive),0.396,0.473 (inactive),0.444,0.417,0.285,-0.0431,1.23,-0.245,-0.717,0.797 (inactive),0.427,0.417,0.489,0.32,0.466,0.384
C[C@@H](ON=C1[C@H]2CCn3c(=O)n(-c4ccccc4)c(=O)n3[C@H]2[C@H](O)[C@@H]2O[C@H]12)c1cn([C@@H]2COC[C@H]2O)nn1,0.556,-0.638 (inactive),0.636 (inactive),0.0921 (inactive),-0.219,0.389 (inactive),-0.152,0.57,0.72,-0.0788,0.507,-0.235,-0.511,0.413 (inactive),0.31,0.555,0.702,0.51,0.446,0.0788
C[n+]1ccc(-c2ccc(CO)cc2)cc1,1.37,-1.14 (inactive),-0.902 (inactive),3.9 (inactive),-0.202,0.917 (inactive),0.149,0.634,1.06,-0.188,-1.19,0.116,0.808,1.29 (inactive),0.747,-0.435,1.51,1.6,0.953,2.16
CCOC(=O)NN=C1C[C@@H](O)[C@@H](O)[C@@H]2[C@@H]3C(=O)N([C@@H](C)c4ccccc4)C(=O)[C@@H]3CC[C@@H]12,1.46,-0.707 (inactive),0.159 (inactive),-0.231 (inactive),-0.0284,0.667 (inactive),-0.113,0.797,0.954,0.143,0.799,-0.315,-0.677,1.31 (inactive),0.725,1.12,1.09,1.34,0.867,1.43
